Data: PubChem BioAssay (NCI)
The panel holds about 83,000 compounds, 20% with a hit somewhere; the sample as a whole holds those more often.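 Cell lines were cultured in 96-well plates, exposed to a single compound concentration, and assessed for percent growth 48 hours later.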 A number with no mark means an inactive call. Calls of active or inactive are those of the source. How the source made its calls: active means growth percent below 10; inactive means the rest.

test system: HL-60(TB) leukemia; experiment: NCI-60 one-dose screen, 48 h (100 = growth as untreated, 0 = no growth, -100 = all killed); details: 10 µM unless noted

Row | Structure (SMILES) | growth
1 | CC1(C)CC[C@]2(C(=O)Nc3ccccn3)CC[C@]3(C)C(=CC[C@@H]4[C@@]5(C)C/C(=C/c6cccnc6)C(=O)C(C)(C)[C@@H]5CC[C@]43C)[C@H]2C1 | 1.84% (active)
2 | O=C(c1ccccc1O)N1CCCC1 | 91.8%
3 | COc1ccc(-n2nc(C)c3c(Oc4ccc(NC(=O)Nc5c(Cl)cccc5Cl)cc4)ncnc32)cc1 | 100%
4 | Cc1nc2ccccc2c(/C=C/c2ccc(Cl)cc2)c1C(=O)/C=C/c1ccccc1 | 5.7% (active)
5 | COc1ccc(-c2cc(=O)c3c(OC)c4ccoc4cc3o2)cc1 | 117%
6 | CC1=C[C@H]2c3c(c(O)c(O)c4oc5ccccc5c(=O)c34)[C@H](c3cc(O)c(O)c4oc5ccccc5c(=O)c34)[C@H]2C(C)(C)C1 | -23% (active)
7 | O=C(CN1CCOCC1)Nc1ccc2ncnc(Nc3ccc(Oc4cccc(F)c4)c(Cl)c3)c2c1 | 84.5%
8 | CCCCn1c(=O)c2c(nc3n2CCCN3CCc2ccc(OCC(=O)NCCN(CC)CC)cc2)n(CCCC)c1=O | 67.3%
9 | CN(C)[C@@H]1C(=O)C(C(=O)NCc2nc3[nH]cnc(=S)c3[nH]2)=C(O)[C@@]2(O)C(=O)C3=C(O)c4c(O)cccc4[C@@](C)(O)[C@H]3C[C@@H]12 | 4.14% (active)
10 | COc1ccc(C2NN=C3c4ccccc4CCC32)cc1 (stereo unspecified) | 40.7%
11 | Cc1cn(C2CCCCO2)c(=O)nc1NO (stereo unspecified) | 102%
12 | CC1=C(C)C(=O)C(Nc2cccc(C(=O)OC(C)(C)C)c2)=C(Br)C1=O | 54.9%
13 | O=c1cc(CSc2nnc(-c3ccc(F)cc3)o2)c2ccc3ccccc3c2o1 | 99.9%
14 | CCOC(=O)n1cc(C2=C(c3cn(C)c4ccccc34)COC2=O)c2ccccc21 | -23.6% (active)
15 | COc1cc(C(=O)O)c(O)c(C(C)(C)C)c1 | 106%
16 | COc1ccc(Cc2cnc(NC(=O)c3sc4ccccc4c3Cl)s2)cc1 | -50.3% (active)
17 | [2H]c1nc(=Nc2cc(NC(=O)C=C)c(N(C)CCN(C)C)cc2OC)[nH]c(-c2cn(C([2H])([2H])[2H])c3ccccc23)c1[2H] | -37.8% (active)
18 | Cc1c(Cl)cccc1NS(=O)(=O)c1ccccc1 | 113%

Row | Structure (SMILES) | growth
19 | C=C(CNCCc1ccc(O)cc1)[C@@H]1CC[C@]2(COC3CCCCO3)CC[C@]3(C)[C@H](CC[C@@H]4[C@@]5(C)CCC(N)C(C)(C)[C@@H]5CC[C@]43C)[C@@H]12 (stereo partly specified) | -75.6% (active)
20 | COc1ccc(C2=Nn3c(nnc3-c3ccc(Cl)cc3N)SC2)cc1 | 100%
21 | CCNCCNc1cc(-c2ccc(C#N)cc2)c(C#N)c2nc3ccccc3n12 | -45.4% (active)
22 | O=C(Nc1ccncc1)C(=O)c1cn(S(=O)(=O)c2cc(Cl)cc(Cl)c2)c2ccccc12 | 58.9%
23 | COP(=O)(OC)/C(=N\NS(=O)(=O)c1ccc(C)cc1)c1ccccc1 | 100%
24 | CCN(CC)CCCC(C)NCCCNc1cccc2cccnc12 (stereo unspecified) | -5.92% (active)
25 | NS(=O)(=O)c1ccc(CCN=C=S)cc1 | -2.31% (active)
26 | COc1cc2c(cc1OCCCN1CCN(C(=S)SCCC(C#N)(c3ccccc3)c3ccccc3)CC1)N=C[C@@H]1CCCN1C2=O | 0.178% (active)
27 | O=C1Nc2ccccc2C1(c1c[nH]c2ccccc12)c1c[nH]c2ccccc12 | 77.8%
28 | C[C@H](C(=O)Nc1ccc(S(N)(=O)=O)cc1)S(=O)(=O)c1ccccc1 | 101%
29 | CCN(CC)CCNc1ccc(Cl)cc1Cl | 92.9%
30 | Cc1cc(O[C@@H]2O[C@@H](C)[C@H](O)[C@@H](O)[C@H]2O)c2c3c(c(O[C@@H]4O[C@@H](C)[C@H](O)[C@@H](O)[C@H]4O)cc2c1)C(=O)c1c(O)cccc1C3=O | 64.9%
31 | Cc1ccc2c(O)c(O)cc(NC(C)CCCN)c2n1 (stereo unspecified) | 28.3%
32 | O=C(O)c1ccccc1Oc1cc(-c2ccco2)nc(OCCBr)n1 | 100%
33 | Cc1noc(C)c1-c1cc(O)cc(C(O)c2ccccc2)c1 (stereo unspecified) | 10%
34 | CC1(C)CC(=O)c2c(ccc(C(=O)C[C@@H](N)CO)c2N)O1 | 35.7%
35 | OC(CNc1ccnc2cc(Cl)ccc12)CNc1ccnc2cc(Cl)ccc12 | -5.79% (active)
36 | COc1ccc(-c2nc(-c3nc4ccc(Cl)cc4[nH]3)c3ccccn23)cc1 | 82.8%
